Calls of active or inactive are those of the source. Rule for the calls: active = hit-call score of the fitted dose curve at least 0.9, where 1 is the maximum; inactive = score below 0.9.
The compounds below were run on Macrophage colony-stimulating factor (MCSF), CSF1 (gene 1435) (assay: BSK_hDFCGF_MCSF: BioMAP Diversity Plus: hDFCGF Assay for Macrophage colony-stimulating factor (MCSF) Biomarker Activity (AID 2283060)). Conditions: primary human foreskin fibroblasts; actives raise or lower the signal.
Description: BSK_hDFCGF is a cell-based, multiplexed-readout assay that uses foreskin fibroblast, a human skin primary cell, with measurements taken at 24 hours after chemical dosing in a 96-well plate.BSK_hDFCGF_MCSF is an assay component measured in the BSK_hDFCGF assay. It measures M-CSF antibody related to regulation of gene expression using ELISA technology.Data from the assay component BSK_hDFCGF_MCSF was analyzed into 1 assay endpoint. This assay endpoint, BSK_hDFCGF_MCSF, was analyzed with bidirectional fitting relative to DMSO as the negative control and baseline of activity. Using a type of binding reporter, gain or loss-of-signal activity can be used to understand changes in the signaling as they relate to the gene CSF1. Furthermore, this assay endpoint can be referred to as a primary readout, because this assay has produced multiple assay endpoints where this one serves a signaling function. To generalize the intended target to other relatable targets, this assay endpoint is annotated to the cytokine intended target family, where the subfamily is colony stimulating factor.
The levels of cell surface (or secreted, indicated by the prefix "s") biomarker endpoints were measured by ELISA. Overt cytotoxicity to cells in confluent adherent cultures (all systems other than the BT system) was assessed by measuring total protein levels using sulforhodamine B (SRB) staining in parallel cultures at the time of biomarker measurements, indicated as SRB endpoints. For proliferation assays for adherent cell types, individual cell types are cultured at sub-confluence and relative cell numbers quantified by SRB staining at time points optimized for each system (48 h: 3C and CASM3C systems; 72 h: BT and HDF3CGF systems; 96 h: SAg system). SRB was performed by staining cells with 0.1% SRB after fixation with 10% TCA and reading wells at 560 nm.Viability and proliferation of PBMC (T cells) was quantified by Alamar Blue reduction for the SAg and BT systems. For PBMC viability (referred to as PBMC Cytotoxicity within the assay endpoint names), cells were plated (75,000/well in a 96-well plate) and then chemical samples added for 1 h before addition of activators, SEB and TSST-1 (20 ng/mL final concentration each). Cells were incubated for 90 h. Then, Alamar Blue (20 uL/well) (Invitrogen, Cat DAL1100) was added for 6 h, and the plates were read with a fluorescence microplate reader at 546/580 nm (excitation/emission). For PBMC proliferation, cells were plated and activated as above but incubated for only 16 h prior to addition of Alamar Blue. Plates were read after 6 h.

Structure (SMILES)	outcome	AC50
CCCCCCC(CCCCCCCCCCC(=O)OCC(COC(C)=O)OC(C)=O)OC(C)=O (stereo not given)	inactive	
CC(=O)O	inactive	
CCOCCOCCO	inactive	
CCc1nc(N)nc(N)c1-c1ccc(Cl)cc1	inactive	
CCCCCCCC(=O)OC	inactive	
Cc1cn([C@H]2C=C[C@@H](CO)O2)c(=O)[nH]c1=O	inactive	
CN(C)C(=O)NC1(c2ccccc2)CCN(CCC[C@]2(c3ccc(Cl)c(Cl)c3)CCCN(C(=O)c3ccccc3)C2)CC1	inactive	
S=c1[nH]c2ccccc2s1	inactive	
OCC(O)CO	inactive	
O=C(O)CC(O)(CC(=O)O)C(=O)O	inactive	
Cc1ccc(-c2cc(C(F)(F)F)nn2-c2ccc(S(N)(=O)=O)cc2)cc1	inactive	
O=NO	inactive	
CC(C)OC(=O)C(C)(C)Oc1ccc(C(=O)c2ccc(Cl)cc2)cc1	inactive	
O=C1CCCCC1	inactive	
CC(COCC(C)OC(=O)c1ccccc1)OC(=O)c1ccccc1 (stereo not given)	inactive	
COC(=O)[C@H]1[C@H]2C[C@@H]3c4[nH]c5cc(OC)ccc5c4CCN3C[C@H]2C[C@@H](OC(=O)c2cc(OC)c(OC)c(OC)c2)[C@@H]1OC	inactive	
OCC(CO)n1cnc(-c2ccc(F)cc2)c1-c1ccnc(Oc2ccccc2)n1		0.148 µM (active)
C/C=C/C=C/C(=O)O	inactive	
CCCCC(CC)COC(=O)CCCCCCCC(=O)OCC(CC)CCCC (stereo not given)	inactive	
O=C1NC(=O)C(c2ccccc2)(c2ccccc2)N1	inactive	

Structure (SMILES)	outcome	AC50
CCCCC(CC)CO (stereo not given)	inactive	
COc1ccc(OC(F)(F)F)cc1CN[C@H]1CCCN[C@H]1c1ccccc1	inactive	
CC(C)NCC(O)c1ccc(O)c(O)c1 (stereo not given)	inactive	
Nc1nc(=S)c2[nH]cnc2[nH]1	inactive	
CS(=O)(=O)c1ccc([C@@H](C[C@H]2CCC(=O)C2)C(=O)Nc2cnccn2)cc1Cl	inactive	
Oc1ccccc1O		13.3 µM (active)
CCCC[C@H]1CN(CC2CCOCC2)C(=O)OC12CCN(C1(C)CCN(C(=O)c3c(C)ncnc3C)CC1)CC2	inactive	
O=C(Oc1ccccc1)c1cccc(C(=O)Oc2ccccc2)c1	inactive	
N[C@@H](Cc1c[nH]c2ccccc12)C(=O)O	inactive	
CC(C)COC(=O)CCCCC(=O)OCC(C)C	inactive	
CN(C)CCCN(C)CCCN(C)C	inactive	
CC(C)(O)c1ccc(CNC(=O)c2cccnc2Oc2ccc(F)cc2)cc1	inactive	
CC(=O)[C@@]1(O)CC[C@H]2[C@@H]3CCC4=CC(=O)CC[C@]4(C)[C@H]3CC[C@@]21C	inactive	
C=CCc1ccc(OC)c(OC)c1	inactive	
CC(C)(C)c1ccccc1	inactive	
NC=O	inactive	
COC(=O)CCCC(=O)OC	inactive	
O=[Si]=O	inactive	
Cn1cnc2c1c(=O)[nH]c(=O)n2C	inactive	
CC1(C)C(=O)NC(=O)N1CO	inactive	

— PubChem BioAssay (EPA / NIEHS)
